Among all 63,000 compounds or so, about 1,100 (1.7%) were called active. Shown is part of a subset that was picked to be rich in actives. Results with a measured potency or affinity are listed apart. Values without a mark were called inactive. Rule as the data show it: active = cytotoxicity above about 50%; inactive = the rest.

The nature of this assay: HPDE-C7 pancreatic duct cell viability loss – fluorescence, HTS (AID 430).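 Also: cells exposed to compound for 48 hours before viability readout; 0% = vehicle and 100% = reference cytotoxic drug.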 The note with it: HPDE-C7 pancreatic duct cells viability, at 10 µM, active compounds read high.
In the case of `CCCSc1nnc(NC(=O)Nc2ccccc2)s1`, the cytotoxicity was 6.3%.
The same measure for `Cc1cc(C)n(-c2nncc(-c3ccccc3)n2)n1`: 0.6%.
The same measure for `Cc1nc(NC(=O)c2ccccc2)sc1-c1csc(N)n1`: 39.2%; for `C=CCn1c(SCC(=O)NCCOC)nc2scc(-c3ccco3)c2c1=O`: -6.7%.
The same measure for `O=C(NCc1ccc(Cl)c(Cl)c1)c1ccco1`: -4.6%; for `O=C(O)c1c[nH]ccc1=O`: -18.4%.
With `Clc1ccc2oc(-c3ccccc3)nc2c1`, the cytotoxicity is -4.4%.
As to `CC(=O)c1sc(NC(=O)C2(F)C(F)(F)C(F)(F)C(F)(F)C(F)(F)C2(F)F)nc1C`, the cytotoxicity is 52.4% (active).
The same measure for `CCCCOc1cc(C)nc(NCc2ccccc2)n1`: -30.8%.
As for `COC(=O)c1c(NC(=O)CN2CCCC(C)C2)c2c(C)cccc2n1C` (configuration not stated), the figure is -3.9%; as for `Cc1ccc(N(CC(O)CN(C)C)S(=O)(=O)c2ccccc2)cc1` (configuration not stated), 3.3%; as for `COc1ccc(Cl)cc1N1CC(C(=O)Nc2nccs2)CC1=O` (configuration not stated), 2.4%.
With `COCCNC(=O)CN(CC1CCCO1)C(=O)CCC(=O)Nc1ccccn1` (configuration not stated), the cytotoxicity is -5.6%.
The same measure for `CCN1CCN(c2ncc(C(=O)Nc3c(F)cc(F)cc3Br)c3ccccc23)CC1`: 18.4%; for `CCC(C(=O)NC1CCCC1)N(C(=O)Cn1nnc(-c2ccc(OC)c(OC)c2)n1)C1CCCCC1` (configuration not stated): -12.1%; for `COc1cc(NC(=O)Nc2ccccc2OC)c(OC)cc1NC(=O)CN1CCCCC1`: 1.9%.
Consider `O=C(NCCOC(=O)c1ccc(Cl)c(S(=O)(=O)N2CCCCC2)c1)c1ccncc1`, for which the cytotoxicity was -9.8%.
For the molecule `CCS(=O)(=O)CCSc1nc2ccccc2o1`, the cytotoxicity is -9.3%.
As for `CC1(C)OC(=O)C(=CNc2cccc(C(=O)O)c2)C(=O)O1`, the figure is -20.6%; as for `O=C(CSc1nnc(COc2ccc(Cl)cc2)o1)OC1CCCCC1`, -7.9%; as for `CCCCn1c(=O)[nH]c(=O)c2c1nc(-c1ccc(C#N)cc1)n2C1CCCC1`, -7%.
As for `CCCCOc1ccccc1NC(=O)CC1Nc2ccccc2NC1=O` (configuration not stated), the figure is -9.1%; as for `Cn1c(-c2ccc3c(c2)OCO3)cnc1NCc1cccc(Cl)c1`, 71.3% (active); as for `N#CC1=C(SCC(=O)c2ccccc2)NC2=C(C(=O)CCC2)C1c1ccco1` (configuration not stated), 54.3% (active).
In the case of `CC1(C)CC(=O)c2sc(NC(=O)CN3C(=O)CCC3=O)nc2C1`, the cytotoxicity was -5.4%.
The same measure for `COc1ccc(CNc2oc(-c3ccccc3)nc2C#N)cc1`: 5.7%.
The same measure for `Cc1ccc(NC(=O)CSc2nnc(Cn3c(=O)sc4ccccc43)n2C)cc1Cl`: -0.9%; for `CCCCCCOC(=O)C(C#N)c1nc2ccccc2nc1N1CCCCC1` (configuration not stated): -47.4%.
For the molecule `COC(=O)c1c(C)nn(-c2ccccc2)c1N`, the cytotoxicity is 4.7%.
The same measure for `Cc1ccc(F)cc1NC(=O)c1cccc(N(C)C)c1`: -10.6%; for `CCOc1ccccc1C1CC(=O)Nc2cc(OC)c(OC)c(OC)c21` (configuration not stated): -16.2%.
As for `Cc1cccc(Nc2nc(N)nc(CN3CCN(c4ccccc4)CC3)n2)c1`, the figure is -13.2%; as for `COc1ccc(CCNC(=O)CN(C2CCCCC2)S(C)(=O)=O)cc1OC`, -1%; as for `Cc1csc(NC(=O)CSc2ncnc3c2cnn3-c2ccccc2Cl)n1`, 19.7%.
The same measure for `CCOc1ccc(-c2nnn(CC(=O)Nc3cc(OC)ccc3OC)n2)cc1OCC`: 69.5% (active).
As to `COc1ccc(NS(=O)(=O)c2ccc(Oc3ncccn3)cc2)cc1`, the cytotoxicity was 17.1%.
In the case of `CCOc1cc(/C=N/n2cnnc2)ccc1OCC(=O)Nc1ccccc1OC`, the cytotoxicity is 7.2%.
With `CC(C)c1cc(C(=O)Nc2cccc(Cl)c2)no1`, the cytotoxicity was 1.6%.
Consider `Clc1ccc(-c2ccc(-c3nn4c(-c5ccco5)nnc4s3)o2)cc1`, for which the cytotoxicity is -11.9%.
As for `CCNS(=O)(=O)c1ccc(NC(=O)c2ccccc2OCC)cc1`, the figure is 10.2%.
As for `Cn1c(=O)c2cc(S(=O)(=O)NCCC(=O)N3CC=C(c4ccccc4)CC3)ccc2n(C)c1=O`, the figure is -11.2%.
In the case of `CC(C)N=c1cc2n(-c3ccc(Cl)cc3)c3ccccc3nc-2cc1Nc1ccc(Cl)cc1`, the cytotoxicity is 83.5% (active).
The same measure for `CCN(CC)CCn1c(OC)cc(=O)[nH]c1=O`: -2.5%.
As for `CC(=O)c1c(C)[nH]c(C(=O)N2CCN(c3ncccn3)CC2)c1C`, the figure is 2.1%; as for `COc1ccc(C2=NOC(C(=O)N3CCOCC3)C2)cc1OC` (configuration not stated), -3.2%.
The same measure for `N#C/C(=C\c1ccco1)Sc1nc2ccccc2s1`: 54.9% (active); for `COc1nc(Nc2cccc(C(F)(F)F)c2)nc(OC)n1`: -28.1%; for `COc1ccc(Cl)cc1S(=O)(=O)n1nnc2ccccc21`: 3.1%.
Regarding `Cc1nc2sc(C(c3cccs3)N3CCC(C(N)=O)CC3)c(O)n2n1` (configuration not stated), the cytotoxicity was -20.4%.
As to `Nc1nnc(SCc2ccccc2Cl)s1`, the cytotoxicity is 8.4%.
For the molecule `COc1ccc(N(C(=O)CNC(=O)c2ccco2)C(C(=O)NC2CCCCC2)c2ccco2)cc1` (configuration not stated), the cytotoxicity is -2.6%.
As for `CN1CCN(C2=NC3(CCCC3)C(C#N)C(=O)N2)CC1` (configuration not stated), the figure is 23.5%.
For the molecule `CN1CCN(C(=O)c2cccc(S(=O)(=O)N3CCCCC3)c2)CC1`, the cytotoxicity is -2.6%.
As for `O=C(O)C1C(c2ccccc2)C(C(=O)OCCCO)C1c1ccccc1` (configuration not stated), the figure is 4.7%.
The same measure for `O=C(OCC#CCSc1nc2ccccc2s1)c1ccco1`: -5.2%.
As to `COc1nc(-c2ccccc2)cc(C(F)(F)F)n1`, the cytotoxicity is -11.8%.
The same measure for `CN1CCN(Cc2c(O)ccc3c(=O)c(Oc4ccccc4Cl)c(C(F)(F)F)oc23)CC1`: -17%; for `O=C(C1=C(O)C(=O)N(CCN2CCOCC2)C1c1cccs1)c1cc2ccccc2o1` (configuration not stated): -34.2%; for `CCOc1ccc(-c2cc(CCCC(=O)NCc3cccnc3)no2)cc1`: -0.4%.
As for `O=c1c2ccccc2nc(SCc2cc(F)cc3c2OCOC3)n1Cc1ccco1`, the figure is -2.2%; as for `COc1ccc(C2(CCN)CC(C)N(C)CC2C)cc1` (configuration not stated), -5.8%; as for `CC1=C(C(N)=O)C(c2ccccn2)n2nc(-c3ccccc3Cl)nc2N1` (configuration not stated), 13.8%.
As for `Cc1cc(NC(=O)CSc2nnc(-c3ccco3)n2Cc2ccco2)no1`, the figure is -9.5%; as for `Cc1[nH]c2ccc(-c3nnc(SCC(=O)c4ccccc4F)o3)cc2c1C`, 66.4% (active); as for `CCOc1cccc(-c2nnc3sc(-c4ccco4)nn23)c1`, 21.5%.
For the molecule `CCCNC(=O)c1ccccc1NS(=O)(=O)c1ccc2c(c1)OCCO2`, the cytotoxicity was 14.8%.
For `COc1ccc(OC)c(NC(=O)CCN2CCN(Cc3ccccc3)CC2)c1`, the cytotoxicity was 0.1%.
The same measure for `O=C(Nc1ccc(N2CCN(c3ccc(O)cc3)CC2)cc1)Oc1ccccc1`: 50.7% (active).
As for `CCOC(=O)c1c(C)c(C(=O)Nc2ccc(N(C)C)cc2)c(C)n1CC`, the figure is 54.2% (active); as for `CCn1c2ccccc2c2cc(Nc3cc(C)nc4ncnn34)ccc21`, 64.5% (active).
The same measure for `O=C(Nc1nc(-c2cccs2)cs1)c1ccc(S(=O)(=O)N2CCCC2)cc1`: 6.2%; for `O=C(c1cc2nc(-c3ccco3)cc(C(F)(F)F)n2n1)N1CCCc2ccccc21`: -11.2%.
For `Cc1cc(C(=O)Nc2ccc(S(=O)(=O)N3CCCC3)cc2)cs1`, the cytotoxicity is -11.4%.
As for `COC(=O)C1=C(C)N(C)C(=O)NC1c1cc(Cl)cc(Cl)c1OC` (configuration not stated), the figure is 1.6%; as for `CC1=C(C(=O)Nc2ccccc2)C(c2ccco2)C(C#N)=C(SCc2ccccc2)N1` (configuration not stated), 63.1% (active); as for `COc1ccc(-c2cc(C(F)(F)F)n3ncc(C(=O)O)c3n2)cc1OC`, 2%.
As for `COc1ccc(NC(=O)N2CCCC(c3nc(-c4ccc(C(C)C)cc4)no3)C2)cc1` (configuration not stated), the figure is 56.3% (active); as for `O=C(Nc1ccc(N2CCOCC2)c(Cl)c1)c1ccco1`, -5.7%.
As for `CSc1ccc(S(=O)(=O)Nc2ccc3c(c2)OCCO3)cc1`, the figure is 8.6%.
As to `COCCNC(=O)CSc1nc2cc(OC)c(OC)cc2c(=O)n1Cc1ccco1`, the cytotoxicity is -1.3%.
Take `CNc1oc(-c2ccccc2Cl)nc1C#N`: the cytotoxicity is -3.8%.
As for `O=S(=O)(Nc1ccc2c(c1)nc1n2CCN(Cc2ccccc2)C1)c1ccc(Cl)cc1`, the figure is 68.2% (active); as for `CC(C)C(=O)Nc1ccc(NC(=O)c2ccco2)cn1`, -9.5%.
The same measure for `CC(=O)C1=C(C)NC(SCC(=O)c2cc(Cl)ccc2Cl)=C(C#N)C1c1ccco1` (configuration not stated): 53% (active); for `c1cncc(Nc2nc(-c3ccncc3)cs2)c1`: -3.1%.
As for `O=C(c1ccc(COc2ccccc2Cl)o1)N1CCN(Cc2ccc3c(c2)OCO3)CC1`, the figure is 87.5% (active).
`COc1ccc(-n2c(SCCC#N)nnc2-c2cc(Cl)ccc2OC)cc1Cl`: the cytotoxicity was 50.2% (active).
The same measure for `O=c1c2ccccc2nc(SCc2ccccc2)n1Cc1ccco1`: 8.4%; for `O=C(Nc1ccc(NC(=O)C2CC2)nc1)c1ccccn1`: -20.6%.
As to `NC1(N)OC(CN2C(=O)c3ccccc3C2=O)CS1` (configuration not stated), the cytotoxicity was -15%.
The same measure for `O=C(Nc1ccc2c(c1)OCCO2)C1CCN(S(=O)(=O)c2ccc(Br)s2)CC1`: 6.5%.
Regarding `Cc1nn(-c2ccccc2)c(C)c1C(=O)OC/C(O)=C(\C#N)c1nc2ccccc2[nH]1`, the cytotoxicity was 7.4%.
The same measure for `CCOC(=O)Cc1c(C)c2ccc(N(CC)CC)cc2oc1=O`: -17.8%.
As for `CCOC(=O)c1[nH]c(C)c(C(=O)Nc2ccc(C)c(C)c2)c1C`, the figure is 8.5%; as for `CN(C)c1ccc(-c2nn3c(-c4ccc(Cl)cc4)nnc3s2)cc1`, -15.9%.
Take `CCOc1ccc2[nH]c(=O)c(CN(Cc3cccs3)Cc3nnnn3C(C)(C)C)cc2c1`: the cytotoxicity is 31.8%.
As for `O=C(CCSc1ccccc1)N1CCOCC1`, the figure is 2.9%.
On to `O=c1c2ccccc2nc(SCc2nnc(-c3ccccc3Br)o2)n1Cc1ccco1`, for which the cytotoxicity was 14.1%.
The same measure for `Cc1ccccc1-n1nc2c(c1NC(=O)COc1ccc(Cl)cc1)CS(=O)C2` (configuration not stated): 10%; for `O=S(=O)(c1cccc(-c2nnc(SCc3ccc(Cl)cc3)o2)c1)N1CCCCC1`: -2.9%.
With `COc1ccc(C(=O)OCCN2C(=O)c3ccccc3C2=O)cc1`, the cytotoxicity was -2.8%.
The same measure for `O=C(CN1CCN(C(=O)c2ccco2)CC1)Nc1ccc2c(c1)OCCO2`: -13.8%.

(Values after PubChem BioAssay AID430 (Sanford-Burnham Center for Chemical Genomics, 2006).)
